Laboratory results as given in PubChem BioAssay AID1578 (Sanford-Burnham Center for Chemical Genomics, 2009).
Several values for one entry are separate records, joined by “and”; a condition that tells them apart may be missing. Equal entries are not always repeated. In all, about 290,000 compounds went through this assay and about 3,000 (1%) were called active. No stated cut-off is given here; in the data, active means inhibition mostly above about 36% (no sharp cut-off); inactive means mostly below about 34%. For the sample, actives were picked, then their nearest neighbours and some compounds at random.

experiment: NOD1 signaling inhibitors, primary screen, cell-based, luminescence, uHTS (AID 1578); conditions: NOD1-driven NF-kB luciferase reporter cells, at 4 µM, active compounds read high;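 further: HEK-293T reporter cells stimulated with the NOD1 agonist gamma-tri-DAP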

SMILES | inhibition
Cc1cc(C)n(C(=O)/C(C#N)=N\Nc2ccccc2[N+](=O)[O-])n1 | -30.2% (inactive)
Clc1ccc(OCc2nn[nH]n2)cc1 | 4.7% (inactive)
CC1(C)Cc2ccccc2C2=NNC(=O)C2=N1 | 41.8% (active)
Cc1cc(N/N=C/c2cccc(Cl)c2)nc(-n2nc(C)cc2C)n1 | -0.3% (inactive)
COc1ccc(Cc2nc3ccc(C(=O)NC(C)c4cnn(C)c4)cc3o2)cc1 (configuration not stated) | -4.3% (inactive)
O=C(CN1CCCCC1)NNC(=O)c1cccc(Br)c1 | 5.1% (inactive)
COCCn1c(C)cc(/C=C2/NC(=O)N(c3ccc(Cl)cc3)C2=O)c1C | -49.9% (inactive)
CN1/C(=C\C(=S)NC(=O)c2ccccc2Cl)C(C)(C)c2ccccc21 | -48.3% (inactive)
CCOC(=O)/C(C#N)=C/c1c(N2CCCCCC2)nc2ccccn2c1=O | 0.9% (inactive)
COc1ccc(OC(=O)N2CCOCC2)cc1 | -16.5% (inactive)
Cc1cc(C)cc(NC(=S)NCc2cccnc2)c1 | -23.4% (inactive)
COc1ccc(-n2cc(CNC3CCN(C)CC3)c(-c3cccc(F)c3)n2)cc1 | 14.5% (inactive)
COc1ccc(OC)c(NC(=O)COC(=O)/C=C/c2c(C)nn(C3CCS(=O)(=O)C3)c2Cl)c1 (configuration not stated) | -5% (inactive)
Cc1c(C(=O)N2CCCCC2)sc(NC(=O)c2ccco2)c1C#N | -0.9% (inactive)
Cc1ccc(NCC(=O)N/N=C/c2cc3ccccc3nc2Cl)cc1 | -21.8% (inactive)
Clc1ccc(CN2CCc3c([nH]c4ccccc34)C2)cc1Cl | -1.2% (inactive)
Cc1cc(OCC(=O)Nc2ccncc2)ccc1Br | 49.9% (inactive)
Cc1[nH]c2ccccc2c1C(=O)C(=O)N(C)C1CCCCC1 | -23.5% (inactive)
CC(=O)n1c2ccccc2c2ccccc21 | 11.7% (inactive)
CC1CN(Cc2c(O)ccc3c(=O)c(-c4ccccc4)coc23)CC(C)O1 (configuration not stated) | -13.3% (inactive)
Cc1cc(C)nc(/N=C2/NC(=O)CS2)n1 | 11.8% (inactive)
O=C1NCCc2c1[nH]c1ccccc21 | 10.2% (inactive) and -8.1% (inactive)
O=C(NNC(=O)c1ccccc1C(F)(F)F)c1csc(N2CCOCC2)n1 | -87.8% (inactive)

SMILES | inhibition
COc1ccc2cc3cc(C(=O)NCCC(C)C)oc3nc2c1 | -9.5% (inactive)
CC(C)c1cc(NC(=O)CSc2nnc(-c3ccccc3F)n2C)on1 | 18.2% (inactive)
O=[N+]([O-])c1cc(Cc2ccccc2)cc(C=Nc2ccc(N3CCOCC3)cc2)c1O | 34% (inactive)
CCC(C(=O)OC(C)C(=O)Nc1ccc(Cl)cn1)c1ccccc1 (configuration not stated) | -32.2% (inactive)
CSCCC(NC(=O)c1cccc(C)c1)C(=O)O (configuration not stated) | 2% (inactive)
Cc1ccc(NC(=O)CSc2nn(-c3ccc(Cl)cc3)c(=S)s2)cc1S(=O)(=O)N(C)C | 53.2% (inactive)
CN(CCO)c1cnccn1 | -22.7% (inactive)
COc1cc(C2C(C#N)=C(N)N(c3cccnc3)C3=C2C(=O)CC(C)(C)C3)ccc1O (configuration not stated) | 9.6% (inactive)
Cc1ccc2ccc3ccc(C)nc3c2n1 | 44.3% (active)
Cc1ccc(C(C(=O)NC2CCCC2)N(C(=O)Cc2cccs2)c2ccc3c(c2)OCCO3)cc1 (configuration not stated) | -7.5% (inactive)
Cc1ccc(-n2[nH]c(=O)c(-c3ccccn3)c2C)cc1 | 65.1% (active)
CN(Cc1ccccc1)C(=O)c1ccccc1NC(=O)c1ccco1 | 54.5% (active)
COc1cc(CNCc2cc(OC)ccc2OC)cc(OC)c1 | -5.3% (inactive)
Cn1c(SCC(=O)NC(=O)CN2CCCC2=O)nnc1-c1ccc(F)cc1 | -11.6% (inactive)
COc1ccc2[nH]c3c(N4CCN(Cc5ccc6c(c5)OCO6)CC4)ncnc3c2c1 | 23.1% (inactive)
COc1cccc(NC(=O)C2CCN(S(=O)(=O)c3ccc4c(c3)CC(C)N4C(C)=O)CC2)c1 (configuration not stated) | -22.9% (inactive)
CCOc1cc2c3c(c1)C(C)CC(C)(C)N3C(=O)C2=O (configuration not stated) | -0.3% (inactive)
CC(=O)/C(C#N)=C1\NC(=O)C(Cc2ccccc2Cl)S1 (configuration not stated) | 14.5% (inactive)
NC(=O)c1cc2ccccc2o/c1=N\NC(=O)c1ccc(F)cc1 | -3.2% (inactive)
O=C(NCCc1ccccc1)c1cc2ncc(Br)cn2n1 | -28.5% (inactive)
Cc1cc(/C=C2\SC(=S)NC2=O)c(C)n1-c1cccc(O)c1 | -11.9% (inactive)
O=C1N/C(=N/S(=O)(=O)c2ccccc2)S/C1=C/c1cccnc1 | -12.1% (inactive)
CCOC(=O)C1=C(c2ccccc2)ON(C)C1c1ccccc1 (configuration not stated) | -0.8% (inactive)

SMILES | inhibition
C=CCC1(CC=C)CCCN1C(=O)c1cc(COc2cccc(OC)c2)on1 | 0.2% (inactive)
CCN(CC)c1ccc(/C=N/Nc2nc3ccccc3[nH]2)cc1 | 105% (active)
COc1ccc(NC(=O)C(=O)NCCN2CCN(C(=O)c3ccc(C)cc3)CC2)cc1 | -23% (inactive)
O=C1/C(=C/c2ccc([N+](=O)[O-])cc2)C=C(c2ccccc2)N1c1ccc(O)cc1 | 28.6% (inactive)
COc1ccc(NC(=O)c2ccc(-c3csc(C)n3)cc2)cc1 | -5.5% (inactive)
Cc1csc(N/N=C/c2ccccn2)n1 | 8.7% (inactive)
CCOC(=O)c1c(CCl)nc2ccccc2c1-c1ccccc1 | 19.7% (inactive)
O=C(/C=C/c1ccccc1Br)c1ccc2c(c1)OCO2 | -20% (inactive)
COC(=O)c1ccccc1NC(=O)CN1CCN(Cc2ccccc2)CC1 | 1.4% (inactive)
CCC(C)NC(=O)Nc1ccc(Br)cc1 (configuration not stated) | -16% (inactive)
COc1ccc(CNC(=O)C(c2cccs2)N(Cc2ccco2)C(=O)Cc2cccs2)cc1 (configuration not stated) | 23.3% (inactive)
Cc1ccccc1NC(=O)c1ccccc1-c1ccccc1 | -24.9% (inactive)
COCCn1c(C)cc(C(=O)COC(=O)c2ccccc2Br)c1C | 67.9% (active)
c1ccc(OCc2nc3ccccc3s2)cc1 | -39.1% (inactive)
CCOc1ccc(N(C(=O)/C=C/C(=O)Nc2cc(C)on2)C(C(=O)NC2CCCC2)c2ccccc2C)cc1 (configuration not stated) | 52.5% (inactive)
COc1ccc(C(=O)NCc2nnc(SCC(=O)N3CCCC3)o2)cc1 | -25.5% (inactive)
Cc1c(/C=N/NC(=O)c2ccc(O)cc2)c2ccccn2c1C(=O)c1ccc(F)cc1 | 17.9% (inactive)
CC/C=C/C(=O)N1CC2(CC(c3cccc(NC(=O)c4ccccc4)c3)=NO2)C[C@@H]1C(N)=O (some centres not stated) | 20.5% (inactive)
Cc1cc(C(=O)N/N=C/c2ccc([N+](=O)[O-])cc2)c2ccccc2n1 | 8.1% (inactive)
CCOC(=O)c1ccc(N2C(=O)C=CC2=O)cc1 | 80.8% (active)
CC(C)(C)N=Cc1c(O)ccc2oc3c(c12)CCCC3 | -1.4% (inactive)
COCCN1C(=O)C(CC(=O)Nc2ccc(C(C)=O)cc2)SC1=Nc1ccccc1 (configuration not stated) | 4.5% (inactive)
CNC(=S)N/N=C/c1cc(Br)cc(Br)c1O | 73.9% (active)

SMILES | inhibition
O=C(O)CC1(CC(=O)N2CCN(CCO)CC2)CCCC1 | -19.8% (inactive)
Cc1nc2nc(-c3ccc(Cl)cc3)cn2nc1C | -11.9% (inactive)
COc1ccc(CSc2nc(C)[nH]c2[N+](=O)[O-])cc1[N+](=O)[O-] | -4.2% (inactive)
CN(CCC#N)C(=O)COC(=O)c1ccccc1C(=O)c1ccc(Cl)c([N+](=O)[O-])c1 | 55.1% (active)
C=CCn1c(Sc2nnc(C)s2)nc2c1c(=O)[nH]c(=O)n2C | -4.6% (inactive)
O=C1C(=C2SCCCS2)CC/C1=C\c1ccc(F)cc1 | 76.9% (active)
Cc1ccccc1-n1nc2c(c1NC(=O)C(C)C)CS(=O)(=O)C2 | -6.5% (inactive)
CN1/C(=C\C(=O)C[n+]2cccc(C(N)=O)c2)C(C)(C)c2ccccc21 | 7.7% (inactive)
Cc1ccc(S(=O)(=O)N[C@@H](Cc2ccccc2)C(=O)CCl)cc1 | 87.7% (active)
CCOc1ccccc1NC(=O)c1sc2ncn(CC(=O)N3CCOCC3)c(=O)c2c1C | 1.5% (inactive)
COc1ccc(/C=C/C(=O)c2ccc[nH]2)c(OC)c1OC | -21.2% (inactive)
CC1=C/C(=N\NC(=S)Nc2cccnc2)CC(C)(C)C1 | 43.4% (active)
COC1(OC)C(/C=C/c2ccc(Cl)cc2)C(C#N)(C#N)C1(OC)OC (configuration not stated) | 62.6% (active)
Cc1ccc(C)c(C(=O)CN2C(=O)CCC2=O)c1 | -14.2% (inactive)
N#C/C(=C/c1ccc(Sc2nc3ccccc3[nH]2)o1)c1cccc(F)c1 | 76.3% (active)
COc1cc(/C=N/NC(=O)C(=O)NCc2cccnc2)cc(OC)c1OC | -15.5% (inactive)
C[C@@H](CN=[N+]=[N-])CN1CC[C@H](C(C)(C)C)CCC1=O | -15.8% (inactive)
CC(C)[C@H](NC(=O)C1CCN(S(=O)(=O)c2ccccc2)CC1)C(=O)NCc1ccccn1 | -25.4% (inactive)
CCCCCCCSc1nnc(N)s1 | 5.6% (inactive)
O=C(/C=C/c1ccccc1)NCc1cccnc1 | -46% (inactive)
COc1ccc(OCc2ccc(C(=O)O)cc2)cc1 | -70.3% (inactive)
COc1cc(OC)c(OC)cc1/C=C1/Cc2ccccc2C1=O | -5% (inactive)
CS(=O)(=O)c1cnc(-c2ccccc2)nc1-c1ccccc1Cl | 23.1% (inactive)
